Tau ThT inhib = qHTS for Inhibitors of Tau Fibril Formation, Thioflavin T Binding; Potency, µM (doses to about 57.4 µM), inactives show top-dose activity, negative = inhibition, most hits filed as inhibitors; recombinant tau K18 P301L, heparin-induced fibrillization, ThT fluorescence; hit rate 2.1% among 270,000; Microtubule-associated protein tau (Homo sapiens), P10636; active means well fitted curve in the direction sought with a large enough effect; inconclusive means small, poorly fitted or top-dose-only effect, or another doubt; inactive means no such curve, though single readings can be large; an effect the other way counts as inactive or inconclusive; further: nearly all actives have a fitted effect of over 55% in size
Target sequence (P10636 561-689 P618L limits assumed): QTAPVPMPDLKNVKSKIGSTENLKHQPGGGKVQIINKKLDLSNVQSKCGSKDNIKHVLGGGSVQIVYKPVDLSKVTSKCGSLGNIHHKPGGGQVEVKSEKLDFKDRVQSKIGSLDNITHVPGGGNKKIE
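Fibril formation assay: tau K18 P301L at 15 uM with trace Alexa 594 label, heparin inducer 20 uM, pH 7 sodium acetate buffer, 37 C for 6 hr; endpoint ThT signal.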
Tau fluor counter = Counterscreen qHTS for Inhibitors of Tau Fibril Formation, Fluorescence Polarization. Potency, µM (titrated, usually from 57.7 µM), for inactives: at the highest dose activity change, negative = decrease. tau K18 P301L Alexa594 fluorescence, heparin fibrillization. AID 1463, 2008. hit rate 0.93% among 280,000; active means well fitted curve in the direction sought with a large enough effect; inconclusive means small, poorly fitted or top-dose-only effect, or another doubt; inactive means no such curve, though single readings can be large; an effect the other way counts as inactive or inconclusive; further: nearly all actives have a fitted effect of over 55% in size
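Human tau K18 P301L (15 uM unlabeled, 0.24 uM Alexa 594-labeled) in 100 mM sodium acetate pH 7 with 20 uM heparin, 6 hr at 37 C. ThT 30 uM added, 1 hr ambient; Alexa 594 FP and total fluorescence read at 555/632 nm.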
KDM4E inh = qHTS Assay for Inhibitors of Human Jumonji Domain Containing 2E (JMJD2E). hit rate 1.6% among 230,000. JMJD2E catalytic domain, FDH-coupled NADH fluorescence (FDH is formaldehyde dehydrogenase). Lysine-specific demethylase 4E (Homo sapiens), B2RXH2. Potency, µM (top dose mostly 57.1 µM), inactives show at the top dose activity change, negative = inhibition, usual class: inhibitors;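 further: 0% = wells with enzyme and -100% = buffer wells without enzyme; nearly all actives have a fitted effect of over 50% in size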
Target sequence (B2RXH2 1-337 limits assumed): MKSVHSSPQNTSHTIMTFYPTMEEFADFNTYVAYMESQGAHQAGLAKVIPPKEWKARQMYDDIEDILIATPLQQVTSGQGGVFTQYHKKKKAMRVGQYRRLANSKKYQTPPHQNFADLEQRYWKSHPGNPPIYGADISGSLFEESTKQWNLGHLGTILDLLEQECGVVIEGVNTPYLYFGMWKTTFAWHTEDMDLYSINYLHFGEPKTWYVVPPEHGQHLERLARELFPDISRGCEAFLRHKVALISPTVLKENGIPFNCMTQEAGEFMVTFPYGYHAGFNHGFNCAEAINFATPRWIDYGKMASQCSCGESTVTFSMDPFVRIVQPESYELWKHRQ
ALDH1A1 inh = qHTS Assay for Inhibitors of Aldehyde Dehydrogenase 1 (ALDH1A1); Purified ALDH1A1, NADH fluorescence, propionaldehyde substrate; Potency, µM (top dose mostly 75.3 µM), for inactives: at the top dose activity, negative = inhibition, most hits filed as inhibitors; hit rate 7.3% among 220,000;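 further: plate controls were no enzyme wells and a reference inhibitor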
HPGD block = qHTS Assay for Inhibitors of HPGD (15-Hydroxyprostaglandin Dehydrogenase); purified HPGD, NADH fluorescence kinetic, PGE2 substrate; hit rate 4.3% among 150,000; 15-hydroxyprostaglandin dehydrogenase [NAD(+)] (Homo sapiens), P15428; Potency, µM, without a hit: at the highest dose activity change, negative = inhibition, actives largely listed as inhibitors
Target sequence (P15428 whole entry, looked up): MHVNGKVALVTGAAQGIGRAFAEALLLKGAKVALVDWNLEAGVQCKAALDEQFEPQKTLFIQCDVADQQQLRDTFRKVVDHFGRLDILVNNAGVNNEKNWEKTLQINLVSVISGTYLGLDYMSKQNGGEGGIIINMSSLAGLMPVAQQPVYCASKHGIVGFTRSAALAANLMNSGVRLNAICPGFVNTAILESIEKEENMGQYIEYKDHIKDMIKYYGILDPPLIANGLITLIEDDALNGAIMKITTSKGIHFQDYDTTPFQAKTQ
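20 nM HPGD preincubated 15 min at room temperature with compound in 50 mM Tris-HCl pH 8, 0.01% Tween 20. Started with 1 mM NAD+ and 30 uM prostaglandin E2; NADH fluorescence (360/450 nm) read 5 times over 30-s intervals, last minus first.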
Tau FP inhib = qHTS for Inhibitors of Tau Fibril Formation, Fluorescence Polarization; K18 P301L tau heparin fibrillization, Alexa594 FP, 6 h; Potency, µM (doses to about 57.7 µM), inactives show at the top dose activity, negative = inhibition, hits mostly inhibitors; hit rate 0.39% among 280,000; AID 1468, 2008; active means well fitted curve in the direction sought with a large enough effect; inconclusive means small, poorly fitted or top-dose-only effect, or another doubt; inactive means no such curve, though single readings can be large; an effect the other way counts as inactive or inconclusive; further: nearly all actives have a fitted effect of over 55% in size
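Human K18 P301L fragment (15 uM unlabeled plus 0.24 uM Alexa 594-labeled) in 100 mM sodium acetate pH 7 with compound, aggregation induced by 20 uM heparin for 6 hr at 37 C. ThT (30 uM) added for 1 hr, then Alexa 594 FP read.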
Starred values were filed as active, the others as inactive; ? = inconclusive; · = no result shown; [ ] = another dose, or the depositor's remark. Rows were chosen to be rich in hits. Some 9.9% of all compounds tested hit in one or more screens of this group. Unless noted, the call rests on the fitted dose curve; in most records, active means well fitted inhibition curve with a large enough effect (not every such curve was filed as active); inconclusive means small, poorly fitted or top-dose-only effect, or another doubt; inactive means no such curve, though single readings can be large or run the other way. Unless noted, on the % scale 0 is the no-effect control and ±100 the full control effect; potency means the concentration at half of the fitted maximal effect.

SMILES	Tau ThT inhib	Tau fluor counter	KDM4E inh	ALDH1A1 inh	HPGD block	Tau FP inhib
COc1cc(/C=C(\C#N)C(=O)N2CCOCC2)cc(Br)c1O	?	-20%	0%	?	25µM*	-10%
COc1ccccc1NC(=S)NC(=O)/C=C/c1ccco1	?	-15%	?	25µM*	28µM*	-13%
O=C(O)[C@H]1CCCN1	3%	1%	·	9%	·	-3%
O=C(c1cc2ncc(Br)cn2n1)N1CCOCC1	-5%	-14%	-8%	3%	22µM*	-9%
COc1ncc2nc(C)c(=O)n(Cc3ccc(F)cc3)c2n1	·	·	·	-1%	·	·
COc1ccc(OC)c(/C=N/NC(=O)c2cc3c(OC)cccc3[nH]2)c1	·	?	?	·	·	4%
COc1cc(/C=N/N=C2/SCC(=O)N2c2ccc(O)cc2)ccc1O	-9%	-6%	8%	-6%	·	2%
O=C1/C(=C/c2cccc(O)c2)SC(=S)N1CC1CCCO1 (stereo not given)	-12%	-18%	-2%	·	·	-8%
CC(C)(C)C1CCC2(CC1)C(C#N)=C(SCC(=O)Nc1ccccc1)NC(=O)C2C#N (stereo not given)	6%	?	1%	8.9µM*	?	22µM*
CCOC(=O)c1ccc(NC(=O)Cn2nc3c4ccccc4n(Cc4cccc(F)c4)cc-3c2=O)cc1	2%	-6%	·	·	·	-4%
Cc1ccc(SCc2[nH]nc3c2C(c2ccco2)C(C#N)=C(N)O3)cc1 (stereo not given)	20µM*	?	?	-54%	?	?
Fc1ccc(-c2n[nH]c(=S)c3ccccc23)cc1	-11%	-7%	-7%	4µM*	·	5%
COc1ccc(N(C(=O)c2ccccc2F)S(=O)(=O)c2ccc3c(c2)n(C)c(=O)n3C)cc1	2%	-1%	·	·	·	1%
Cc1ccccc1NC(=O)c1sc2nc(-c3ccncc3)ccc2c1N	5µM*	10µM*[quencher]	·	·	·	13%
COCCN1C(=O)C(O)=C(C(C)=O)C1c1ccc(F)cc1 (stereo not given)	-1%	-8%	?	14µM*	?	6%
CCCCOC(=O)Nc1ccc(N(C)C)cc1	?	2%	?	?	32µM*	8%
CC1CCCCN1C(=O)CSc1nc2ccccc2nc1Cc1ccc(Cl)cc1 (stereo not given)	-13%	-15%	·	·	·	-6%
Cc1ccccc1NC(=O)/C=C/c1ccc([N+](=O)[O-])s1	13µM*	?	5%	-3%	-10%	?
CCn1c(SCC(=O)Nc2ccc3c(c2)OCO3)nc2c1c(=O)n(C)c(=O)n2C	-16%	-8%	0%	17%	-3%	1%
CCN(CC)c1ccc(/C=N/NC(=O)c2ccc(O)cc2)cc1	3.2µM*	?	?	?	?	16%
COc1ccc(C(=O)CCC(=O)Nc2cccc(Cl)c2)cc1	-5%	-18%	5%	11%	·	-3%
COc1ccc2cc(CNc3ccc(C)cc3)c(=O)n(CC(=O)Nc3ccc(OC)c(Cl)c3)c2c1	3%	?	·	·	·	?
O=C(CCc1ccc(S(=O)(=O)NC2CCCCC2)cc1)NCc1cccnc1	-7%	-9%	6%	13µM*	·	-1%[2.34 µM]
COc1ccc(C(C)=O)cc1CSc1nc(C)cc(C)n1	2%	3%	-11%	?	·	4%
Nc1cc(=O)[nH]c(SCC(=O)Nc2ccc(S(=O)(=O)N3CCCCC3)cc2)n1	6%	-2%	4%	19µM*	·	4%
SMILES	Tau ThT inhib	Tau fluor counter	KDM4E inh	ALDH1A1 inh	HPGD block	Tau FP inhib
O=S(=O)(NCC(O)COCc1ccco1)c1cccs1 (stereo not given)	-15%	4%	1%	7.9µM*	-8%	-15%
Cc1ccc([N+](=O)[O-])cc1NC(=O)c1cccs1	5%	1%	-8%	3%	·	2%
O=C(CCS(=O)(=O)c1cccc2nsnc12)N1CCN(C(=O)c2ccco2)CC1	-5%	1%	-4%	25µM*	-8%	3%
O=C(NCc1ccccc1)C1=C[C@@H](c2coc3ccccc3c2=O)C[C@@H](OCCCCO)O1	-5%	-5%	8%	?	·	0%
COc1ccc(-c2nc(N)c3ncn([C@H]4O[C@@H](CO)[C@@H](O)[C@@H]4O)c3n2)cc1	·	·	·	11%[13.5 µM]	-4%	·
CCCn1c(SCC(=O)OCc2ccccc2)nc2c1c(=O)n(C)c(=O)n2C	1%	1%	2%	22µM*	-6%	-1%
CCCCN(C)CC(O)Cn1cc(/C=C/C(=O)c2ccc(Br)cc2)c2ccccc21 (stereo not given)	20µM*	?	·	·	·	10%
CCOc1ccc(NC(=O)c2ccc(NC(=O)N3CCSc4ncccc43)cc2)cc1	-9%	-5%	·	·	·	-6%
O=C(O)CCC(=O)c1ccc2c(c1)OCCO2	-6%	-4%	-11%	12%	-15%	-3%
COc1ccc(N2CCN(C(=O)c3ccc(NS(=O)(=O)c4ccccc4)cc3)CC2)cc1	1%	-4%	-10%	-9%	-29%	3%
Nn1c(Cc2cccc3ccccc23)nnc1SCc1ccc(Cl)c(Cl)c1	-3%	-8%	-2%	?	2.8µM*	-1%
O=c1cc(CSc2nnnn2-c2ccccc2)nc2scc(-c3ccccc3)n12	-8%	-12%	?	3.2µM*	-15%	-2%
CCc1ccc(NC(=O)c2cc(C(C)C)on2)cc1	4%	1%	1%	?	-24%	2%
COc1ccc2c(CC(=O)Nc3ccc(OC)c(S(=O)(=O)N4CCOCC4)c3)coc2c1	-2%	-14%	12%	-2%	-14%	2%
CC(C)OCC(O)CS(=O)(=O)Cc1ccccc1 (stereo not given)	-18%	-11%	6%	13%	13µM*	-11%
O=C(O)c1ccccc1C(=O)Nc1ccc(S(=O)(=O)Nc2nccs2)cc1	-13%	-18%	0%	-1%	-13%	-14%
COc1ccc(-n2c(Cc3cccn3C)nnc2SCC(=O)Nc2ccc(C)cc2)cc1	-18%	-20%	-14%	?	-6%	1%
COc1ccc(NC(=O)CN2C(=O)CCn3nc(-c4cccn4C)cc32)cc1	6%	3%	·	·	·	2%
CC(/C=C1\SC(=S)N(c2ccc(C(=O)O)cc2)C1=O)=C\c1ccccc1	·	11%[0.0958 µM]	-2%	·	·	0%[0.0958 µM]
